Screens from PubChem.
Shown are actives, neighbours in structure and some others; about 2.4% of the full set was active somewhere.
WRN inhibitor: WRN helicase (human) inhibition; Q14191; WRN helicase unwinding, fluorescent forked duplex, kinetic; Potency, µM (series often up to 114 µM), most hits filed as inhibitors; 360,000 tested, 0.46% active; also: nearly all actives have a fitted effect of over 55% in size
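WRN at 20 nM final was preincubated with compound for 15 min at room temperature; reaction started with 100 nM forked duplex oligonucleotide carrying fluorophore and quencher plus 2 mM ATP (final). Unwinding followed kinetically by red fluorescence (ex 525/em 598 nm).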
Pol kappa inh-1: blocks human DNA polymerase kappa activity | 400,000 tested, 0.53% active | AID 588579 | purified Pol kappa, fluorescent DNA synthesis assay, 10 min | Potency, µM (highest dose often 107 µM), hits mostly inhibitors | Q9UBT6
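Readout: fluorescence, taken kinetically at 0 and 10 min. Conditions: 10 nM Pol kappa, 15 min RT compound preincubation, 50 nM substrate final. Controls: enzyme-free buffer wells.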
Pol eta inh-1: blocks human DNA polymerase eta activity | Q9Y253 | Potency, µM (doses to about 114 µM), hits mostly inhibitors | recombinant Pol eta, fluorescent DNA replication assay | 390,000 tested, 1.2% active
Target sequence (Q9Y253 whole entry, looked up): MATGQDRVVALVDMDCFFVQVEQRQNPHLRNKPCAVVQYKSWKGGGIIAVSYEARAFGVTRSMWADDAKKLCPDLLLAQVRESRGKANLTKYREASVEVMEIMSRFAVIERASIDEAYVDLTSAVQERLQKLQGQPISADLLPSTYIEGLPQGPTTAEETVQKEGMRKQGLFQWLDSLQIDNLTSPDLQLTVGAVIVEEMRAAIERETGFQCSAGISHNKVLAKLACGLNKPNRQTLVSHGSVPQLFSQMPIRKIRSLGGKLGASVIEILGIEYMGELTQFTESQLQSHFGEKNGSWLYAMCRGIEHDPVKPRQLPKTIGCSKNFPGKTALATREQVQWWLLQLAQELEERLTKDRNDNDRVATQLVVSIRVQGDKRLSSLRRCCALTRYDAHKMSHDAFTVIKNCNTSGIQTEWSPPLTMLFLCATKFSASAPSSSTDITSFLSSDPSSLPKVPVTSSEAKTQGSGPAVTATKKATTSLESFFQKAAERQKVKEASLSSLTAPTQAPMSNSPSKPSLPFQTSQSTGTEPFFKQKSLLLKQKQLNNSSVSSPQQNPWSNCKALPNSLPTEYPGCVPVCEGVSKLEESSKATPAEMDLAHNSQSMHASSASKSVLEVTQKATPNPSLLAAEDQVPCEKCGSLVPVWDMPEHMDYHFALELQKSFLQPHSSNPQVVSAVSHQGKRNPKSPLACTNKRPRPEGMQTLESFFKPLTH
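Pol eta (10 nM) was preincubated with compounds for 15 min at room temperature, after which fluorescent replication substrate (50 nM final) was added to start the reaction. Fluorescence was read kinetically at 0 and 10 min.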
Pol iota inh: blocks human DNA polymerase iota activity | Potency, µM (top dose mostly 115 µM), usual class: inhibitors | AID 588590 | 390,000 tested, 1% active | Pol iota fluorescent replication assay, 10 min | Q9UNA4
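Pol iota at 10 nM preincubated 15 min with compounds at room temperature; reaction started with fluorescent substrate, 50 nM final. Fluorescence read kinetically at 0 and 10 min; buffer-only wells as negative control.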
FEN1 inh: inhibitors of human flap endonuclease 1 | Recombinant FEN1 flap cleavage, fluorescence, 15 min | 390,000 tested, 0.35% active | Potency, µM (top dose mostly 114 µM), usual class: inhibitors | P39748; also: nearly all actives have a fitted effect of over 65% in size
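Compounds are tested as a concentration series against 10 nM FEN1; after a 15 min room-temperature preincubation, 50 nM substrate starts cleavage, with plate reads at 0 and 15 min. Normalized responses are fitted by a Hill equation.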
POLB inh: blocks human DNA polymerase beta activity. 340,000 tested, 1.3% active. Potency, µM (top dose mostly 114 µM), most hits filed as inhibitors. AID 485314. Pol beta primer extension/strand displacement, fluorescence kinetic
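10 nM enzyme + cpd, 15 min RT; start with substrate 50 nM final; read 0 min and after 10 min RT. Corrected, normalized data; 4-parameter Hill curve fit.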
TbPGK inh: validation of Trypanosoma brucei phosphoglycerate kinase inhibitors | 500 tested, 79% active | TbPGK coupled GAPDH assay, Kinase-Glo luminescence | Potency, µM (titrated, usually from 57.5 µM), most hits filed as inhibitors | shares compounds with Pol kappa inh-1; also: nearly all actives have a fitted effect of over 65% in size
POLI cherry-pick: Human Pol iota inhibitor confirmatory assay; shares compounds with Pol kappa inh-1; Pol iota primer extension, TAMRA/BHQ fluorescence; Potency, µM, usual class: inhibitors; 1,500 tested, 77% active; AID 720496
Pol kappa inh-2: Pol kappa (human) inhibition, cherry-pick confirmation | shares compounds with Pol eta inh-1 | purified Pol-kappa, fluorescent strand-displacement substrate | Potency, µM, most hits filed as inhibitors | 920 tested, 76% active | AID 720501
Pol eta inh-2: confirmation of human DNA polymerase eta inhibitors; shares compounds with Pol eta inh-1; Pol eta primer extension, TAMRA/BHQ fluorescence, 10 min; Potency, µM, usual class: inhibitors; 2,600 tested, 64% active
Of the large screens only hits and unclear results are named; the others gave an inactive call (follow-up assays come after a bar, where shown). Calls follow the shape of the dose curve; as a rule, active = well fitted curve in the direction sought with a large enough effect; inconclusive = small, poorly fitted or top-dose-only effect, or another doubt; inactive = no such curve, though single readings can be large; an effect the other way counts as inactive or inconclusive.

O=C(/C=C/c1ccco1)NCC1OCCc2ccccc21 (stereo not drawn)	WRN inhibitor 56.2µM, Pol kappa inh-1 35.5µM, Pol eta inh-1 12.6µM, Pol iota inh 14.1µM, FEN1 inh inconclusive, POLB inh 14.1µM | POLI cherry-pick 42.3 | Pol eta inh-2 42.6
CCCCC(=O)NCCc1c(Cc2ccccc2)[nH]c2ccccc12	none (no result: WRN inhibitor, Pol eta inh-1, Pol iota inh, FEN1 inh, POLB inh)
O=C(CSc1nc2c([nH]c3ccccc32)c(=O)n1-c1ccccc1)N1CCc2ccccc21	none (no result: WRN inhibitor)
COCC(=O)N1CCC2(CC1)CN(C(c1ccccc1)c1ccccc1)C2	none (no result: WRN inhibitor, Pol eta inh-1, Pol iota inh, FEN1 inh, POLB inh)
COc1oc(=O)c2cc(N)ccc2c1Cl	none (no result: WRN inhibitor, Pol eta inh-1, Pol iota inh, FEN1 inh, POLB inh)
CC1Cc2ccccc2N1C(=O)COC(=O)c1ccco1 (stereo not drawn)	none (no result: Pol kappa inh-1, Pol iota inh, FEN1 inh, POLB inh)
CCOC(=O)c1c(-c2ccccc2)csc1NC(=O)c1nc(S(=O)(=O)CC)ncc1Cl	none (no result: WRN inhibitor)
C=CCc1cccc2cc(C(=O)Nc3ccc(CC(=O)O)cc3)c(=O)oc12	Pol kappa inh-1 inconclusive, Pol eta inh-1 35µM, Pol iota inh inconclusive, FEN1 inh inconclusive, POLB inh 22µM | POLI cherry-pick inconclusive | Pol eta inh-2 67
CCOc1ccc(Nc2ccc(N)c(S(=O)(=O)O)c2)cc1	WRN inhibitor inconclusive, Pol kappa inh-1 31.6µM, Pol eta inh-1 11.2µM, Pol iota inh 11.2µM (no result: POLB inh) | POLI cherry-pick 75.2 | Pol kappa inh-2 75.2 | Pol eta inh-2 37.9
O=C(O)c1ccc(Nc2nc(-c3cc4ccccc4oc3=O)cs2)cc1O	WRN inhibitor inconclusive, Pol kappa inh-1 56µM, Pol eta inh-1 25µM, Pol iota inh 22µM, FEN1 inh inconclusive, POLB inh 100µM | POLI cherry-pick inconclusive | Pol kappa inh-2 75 | Pol eta inh-2 67
CC(C)(C)n1ncc2c(=O)n(Cc3ccc(C#N)c(F)c3)cnc21	none (no result: WRN inhibitor, Pol eta inh-1, POLB inh)
CCC(C)n1c(SCc2ccc(F)cc2Cl)nc2ccsc2c1=O (stereo not drawn)	none (no result: WRN inhibitor)
O=C1ON=C(c2ccccc2)/C1=C/c1ccc(-c2ccccc2[N+](=O)[O-])o1	WRN inhibitor inconclusive, Pol eta inh-1 22µM, Pol iota inh inconclusive | POLI cherry-pick inconclusive | Pol eta inh-2 48
CC(C)(C)[C@H]1CCC(=O)N(CCSc2ccc(Br)cc2)CC1	Pol iota inh inconclusive (no result: WRN inhibitor, Pol eta inh-1, POLB inh)
O=C(Nc1nnc(S(=O)(=O)N2CCCc3ccccc32)s1)c1ccc(Cl)cc1	Pol eta inh-1 inconclusive (no result: WRN inhibitor) | Pol kappa inh-2 inconclusive
O=C(NCc1ccc2c(c1)OCO2)c1cc2ncc(Br)cn2n1	WRN inhibitor inconclusive, Pol eta inh-1 10µM, Pol iota inh 22.4µM, POLB inh 14.1µM | POLI cherry-pick inconclusive | Pol eta inh-2 inconclusive
COc1ccc(-c2nc3cnc(N4CCN(C)CC4)nc3n(Cc3cccc(OC)c3)c2=O)cc1	none (no result: WRN inhibitor, Pol eta inh-1, Pol iota inh, FEN1 inh, POLB inh)
O=C1NN(c2ccccc2)C(=O)/C1=C\c1ccc(-c2cc([N+](=O)[O-])ccc2O)o1	Pol kappa inh-1 40µM, Pol eta inh-1 20µM, Pol iota inh 16µM, FEN1 inh inconclusive, POLB inh 10µM | POLI cherry-pick inconclusive | Pol eta inh-2 27
COc1ccc(C(=O)N2CCC[C@@]3(CCN(C(=O)Nc4ccccc4)C3)C2)cc1	none (no result: WRN inhibitor, Pol eta inh-1, Pol iota inh, FEN1 inh, POLB inh)
Cc1ccc([N+](=O)[O-])cc1S(=O)(=O)Nc1ccc(C(=O)NCc2ccccn2)cc1	Pol kappa inh-1 inconclusive, Pol eta inh-1 inconclusive, Pol iota inh inconclusive (no result: POLB inh) | Pol eta inh-2 inconclusive
O=C(O)c1ccc(COc2ccccc2/C=C2/NC(=O)N(c3cccc(Cl)c3)C2=O)cc1	WRN inhibitor inconclusive, Pol kappa inh-1 40µM, Pol eta inh-1 10µM, Pol iota inh 28µM, FEN1 inh 56µM, POLB inh 25µM | POLI cherry-pick 34 | Pol kappa inh-2 19 | Pol eta inh-2 34
O=C1CCCN1CCCNc1nc(NCc2cccs2)nc2ccsc12	none (no result: Pol kappa inh-1, Pol eta inh-1, Pol iota inh, FEN1 inh, POLB inh)
COc1cc(/C=C2\SC(=O)N(Cc3ccc(F)cc3)C2=O)cc([N+](=O)[O-])c1O	Pol eta inh-1 50µM, FEN1 inh inconclusive | POLI cherry-pick 84 | Pol kappa inh-2 27 | Pol eta inh-2 76
CCN1CCN(C(=O)c2ccc3c(c2)N(Cc2cccc(F)c2)C(=O)c2ccccc2S3)CC1	Pol eta inh-1 inconclusive, Pol iota inh inconclusive, POLB inh inconclusive (no result: WRN inhibitor)
COc1ccc(C(CC(=O)N2CCCCC2)c2c(OC)cc(OC)c3c(-c4ccccc4)cc(=O)oc23)cc1 (stereo not drawn)	Pol kappa inh-1 50.1µM, Pol eta inh-1 20µM, Pol iota inh 70.8µM, POLB inh 25.1µM | POLI cherry-pick 42.3 | Pol eta inh-2 inconclusive
CS(=O)(=O)N1N=C(c2ccco2)CC1c1ccco1 (stereo not drawn)	Pol kappa inh-1 79.4µM, Pol eta inh-1 22.4µM, Pol iota inh inconclusive, POLB inh inconclusive | POLI cherry-pick 53.2 | Pol kappa inh-2 18.9 | Pol eta inh-2 30.1
CC(=O)c1ccc(S(=O)(=O)Nc2cccc(-n3cnnn3)c2)cc1	WRN inhibitor 56µM, Pol kappa inh-1 inconclusive, Pol eta inh-1 7.9µM, Pol iota inh 20µM, POLB inh inconclusive | POLI cherry-pick 75 | Pol eta inh-2 30
COCCNC(=O)c1nn(-c2ccc(C)cc2)c(=O)n(C)c1=O	none (no result: WRN inhibitor)
CC1CC=CC2C1C(=O)N(Cc1ccccc1)C2c1ccc(-c2ccoc2)cc1F (stereo not drawn)	none (no result: WRN inhibitor, Pol eta inh-1, POLB inh)
CCOc1cc(/C=C2\C(=O)NN(c3ccccc3)C2=O)cc([N+](=O)[O-])c1O	WRN inhibitor inconclusive, Pol kappa inh-1 45µM, Pol eta inh-1 16µM, Pol iota inh 11µM, FEN1 inh inconclusive, POLB inh 20µM | POLI cherry-pick inconclusive | Pol eta inh-2 30
Nc1c(C(=O)O)cnc2c(-c3ccc(Cl)cc3)cnn12	WRN inhibitor inconclusive | TbPGK inh inconclusive
O=C(N/N=C/c1ccccn1)c1cc(-c2cccc3ccccc23)n[nH]1	none
Clc1ccc[n+](CCCCC[n+]2cccc(Cl)c2)c1	FEN1 inh inconclusive (no result: WRN inhibitor, Pol eta inh-1, POLB inh)
